Shown are actives, neighbours in structure and some others; about 3% of the full set was active somewhere.
GRP78 ERSR act = qHTS for Inducers of the Endoplasmic Reticulum Stress Response (ERSR) in Human Glioma: qHTS; 420,000 compounds, 0.02% hits; U87-MG GRP78 promoter luciferase reporter, 16 h; Potency, µM, most hits filed as activators; also: series mostly up to about 76 µM; nearly all actives have a fitted effect of over 35% in size
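Stably transfected U87-MG glioma cells carrying a GRP78-based luciferase sensor; 16 h compound incubation. Luminescence end-point read 10 min after Bright-Glo addition at room temperature.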
DRD3 antagonist = qHTS of D3 Dopamine Receptor Antagonist: qHTS; D3R cells, DiscoveRx beta-arrestin luminescence, antagonist mode; hits give low values; max response, negative = inhibition, %; 360,000 compounds, 2.5% hits; AID 652054, 2013; in the data active = max response below about -50%; inconclusive = no clear call, values can overlap the other calls
Target sequence (P35462 whole entry, looked up): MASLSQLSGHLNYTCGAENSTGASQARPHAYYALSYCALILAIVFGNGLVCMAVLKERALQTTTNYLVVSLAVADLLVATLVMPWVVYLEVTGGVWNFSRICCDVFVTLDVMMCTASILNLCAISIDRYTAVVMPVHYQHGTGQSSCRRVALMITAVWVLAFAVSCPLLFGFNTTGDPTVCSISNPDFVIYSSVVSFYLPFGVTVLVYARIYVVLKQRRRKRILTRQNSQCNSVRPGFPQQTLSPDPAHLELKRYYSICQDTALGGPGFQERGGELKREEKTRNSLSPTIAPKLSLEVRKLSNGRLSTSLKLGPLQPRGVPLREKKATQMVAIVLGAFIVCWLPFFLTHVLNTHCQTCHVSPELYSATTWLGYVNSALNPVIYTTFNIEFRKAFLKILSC
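Cells expressing the human receptor were seeded at 1500 cells/well, incubated overnight at 37 degrees C in 5% CO2, then exposed to library compounds with dopamine controls for 90 minutes at 37 degrees C before luminescent detection.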
DRD3 agonist = qHTS of D3 Dopamine Receptor Agonist: qHTS; D(3) dopamine receptor (Homo sapiens), P35462; D3R DiscoveRx beta-arrestin cells, luminescence, 90 min; max activation, %; 410,000 compounds, 0.58% hits; AID 652048, 2013; in the data active = max activation above about 30%
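Agonist-mode cell screen: cells plated at 1500/well and incubated overnight at 37 °C, then exposed to library compounds for 90 min at 37 °C. Detection reagent was added for 30–60 min at room temperature, and luminescence was read.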
Nrf2 ARE act = qHTS of Nrf2 Activators. AREc32 ARE-luciferase reporter (MCF7-derived line), luminescence, 24 h. Potency, µM (series often up to 46.1 µM), usual class: activators. 410,000 compounds, 0.31% hits. AID 624171, 2012; also: nearly all actives have a fitted effect of over 65% in size
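AREc32 cells carrying an ARE-driven firefly luciferase reporter were seeded at 1000 cells/well in OPTI-MEM with 5% FBS, then exposed to compound for 24 hr at 37 deg C. Luminescence was read with Steady-Glo after 30 min at RT.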
A number is an active result; n = inactive; u = inconclusive; x = no result given; [ ] = another dose, or the depositor's remark. Unless noted, calls follow the shape of the dose curve; as a rule, active = well fitted curve in the direction sought with a large enough effect; inconclusive = small, poorly fitted or top-dose-only effect, or another doubt; inactive = no such curve, though single readings can be large; an effect the other way counts as inactive or inconclusive.

SMILES | GRP78 ERSR act | DRD3 antagonist | DRD3 agonist | Nrf2 ARE act
O=[N+]([O-])c1ccc(O)c(C2=NNC(c3ccccc3F)C2)c1 (configuration not stated) | n | -120.7 | n | u
CC[C@H](NC(=O)[C@H](CCCN=C(N)N)NC(=O)[C@H](Cc1c[nH]c2ccccc12)NC(=O)[C@@H](N)CS)C(=O)N[C@@H](CCCN=C(N)N)C(=O)N[C@@H](Cc1ccc(O)cc1)C(N)=O | n | x | x | x
O=c1nc2ccccc2c2n1CC(CN1CCN(C(c3ccccc3)c3ccccc3)CC1)N2 (configuration not stated) | n | -77.4 | n | n
OC(COc1ccccc1)CN1CCC(Cc2ccccc2)CC1 (configuration not stated) | n | -75.3 | n | n
COCCCNC(=S)N/N=C/c1ccc(O)cc1O | n | n | 32.0 | n
O=C(C1=C[C@@H](c2ccc(Br)cc2)C[C@@H](OCc2ccc(CO)cc2)O1)N1CCN(Cc2ccc3c(c2)OCO3)CC1 | n | -63 | n | n
COc1cc(-c2cc(C)c3cccc(OC)c3n2)cc2c1OCCN(C(=O)CC1NC(=O)c3ccccc31)C2 (configuration not stated) | n | x | x | x
Cc1ccc(Cl)cc1-c1cc(C(=O)Nc2ccc(F)cc2)[nH]n1 | n | -85 | n | n
Cc1ccc(S(=O)(=O)N2CCOCC2)cc1NC(=O)CSc1ncccn1 | n | n | n | n
O=C(c1cc(-c2ccco2)on1)N1CCCc2ccccc21 | n | n | n | 11.2µM
O=S(=O)(c1ccc(OCC(O)CN2CCC(Cc3ccccc3)CC2)cc1)N1CCOCC1 (configuration not stated) | n | -59 | n | n
COc1ccccc1CN1[C@@H](CC(=O)O)c2ccccc2S1(=O)=O | n | -53.6 | n | n
CN(C)CCCN1c2ccccc2Sc2ccccc21 | n | -105.4 | n | n
COc1cc2c(NC3CCN(C)CC3)nc(N3CCCN(C)CC3)nc2cc1OCC1CCCCN1 (configuration not stated) | n | x | x | x
O=C(O)c1ccc(-n2c(-c3ccc(Br)cc3)n[nH]c2=S)cc1 | n | -89 | n | n
Cc1ccc2cc(CN(CCN3CCOCC3)C(=O)NCc3ccccc3)c(=O)[nH]c2c1C | n | n | n | n
CCOC(=O)C1CCN(Cc2nnnn2CCc2ccccc2)CC1 | n | n | n | n
COC(=O)c1c(NC(=O)c2cc3ccccc3c(=O)o2)sc2c1CCCC2 | n | x | n | 13µM
CC(C)NS(=O)(=O)c1cc(C(F)(F)F)ccc1/C=C/C(=O)O | n | x | x | x
Cc1ccc(S(=O)(=O)N2CCN(CCOc3cccc(C)c3)CC2)cc1 | n | -55 | n | n
Cc1ccc(NCCC(=O)c2cccs2)cc1Cl | n | n | n | u
Brc1ccc(-c2nc(N3CCN(c4ccccc4)CC3)c3ccccc3n2)cc1 | n | x | n | n
Cc1cc(F)cc(-c2cc(C(=O)NCC3CCCCC3)[nH]n2)c1 | n | u | n | n
OC(COc1ccccc1Br)CN1CCNCC1 (configuration not stated) | n | n | n | n[9.22 µM]
O=C(CSc1ncnc2ccccc12)c1cccs1 | n | n | n | u
SMILES | GRP78 ERSR act | DRD3 antagonist | DRD3 agonist | Nrf2 ARE act
NC(=O)CN1CCN(c2cccc(Cl)c2)CC1 | n | n | n | n
CC1CN(Cc2cccn2-c2cccnc2)Cc2cc(Cl)ccc2O1 (configuration not stated) | n | x | x | x
COc1ccc(Br)cc1CNc1ccc2[nH]c(=O)[nH]c2c1 | n | n | n | n[9.22 µM]
CC(N)c1csc(NC(=O)Nc2cccc(C(F)(F)F)c2)n1 (configuration not stated) | n | -54 | n | n[9.22 µM]
Cn1c(C2CCC2)nc2cc(C(=O)N3CCOc4ccccc4C3)cc(NC(=O)C3CCCO3)c21 (configuration not stated) | n | x | x | x
CCCCN1CC[C@H]2C=CC[C@@H](C(=O)NCc3cccnc3)[C@H]2C1=O | n | x | x | x
CCCOc1ccccc1C(=O)N1CCCCC1CCN1CCCCC1 (configuration not stated) | n | x | 49 | n
COCCCNCCOCCOc1ccc(C)cc1Br | n | u | n | n
C(=C\c1ccccc1)/CN1CCN(C(c2cccs2)c2nnnn2C2CCCC2)CC1 (configuration not stated) | n | -86 | n | n
CN(C)c1ccc(/C=C/C=C2/SC(=S)N(c3ccccc3)C2=O)cc1 | n | -66.6 | n | n
COc1ccc(-c2cc(C(=O)N3CCN(c4ccccn4)CC3)c3ccccc3n2)cc1 | n | n | 33 | n
CCOC(=O)c1c(N)sc2c(NC(C)=O)cccc12 | n | -81 | n | n
COC(=O)c1sccc1NC(=O)c1csc(C)c1 | n | u | n | 5µM
Cc1cccc2cc(CN(C(=O)c3ccc(C(F)(F)F)cc3)C3CC3)c(N3CCC(O)CC3)nc12 | n | x | x | x
O=C(NNC1=Nc2ccccc2SC1)c1cccc([N+](=O)[O-])c1 | n | -61 | n | n
CN(C)CCOC(=O)C12CC3CC(CC(C3)C1)C2 | n | u | n | n
O=C(NC(c1ccccc1)c1ccc2ccccc2n1)C1CCN(CCOc2ccc(Cl)cc2)CC1 (configuration not stated) | n | n | n | n
COc1ccccc1C(=O)NNC(=O)c1ccc(O)cc1 | n | n | n | n
O=C1OCCN1C(=O)[C@H]1[C@H](c2ccc(Cl)cc2)C(c2ccccc2)=NN1c1ccccc1 | n | n | n | n
CCOC(=O)c1ccc(NC(=O)CCC(=O)N2CCSc3ccccc32)cc1 | n | x | n | n
COc1cc2oc3ccc(C#Cc4ccc(N)cc4)cc3c(=O)c2cc1OC | n | n | n | n
CC(C)(C)OC(=O)NCc1ccc(NC(=O)c2nc[nH]c2C(=O)NCCNC(=O)c2[nH]cnc2C(=O)Nc2ccc(CNC(=O)OC(C)(C)C)cc2)cc1 | n | n | 42 | n
O=C(NC(c1ccccc1)c1ccc2ccccc2n1)C1CCN(Cc2ccc(Cl)c(Cl)c2)CC1 (configuration not stated) | n | -124 | n | n[9.22 µM]
CN1CCN([C@@H](c2ccccc2)c2ccc(Cl)cc2)CC1 | n | x | x | x
NC(=O)CSc1nnc(NC(=O)C23CC4CC(CC(C4)C2)C3)s1 | n | n | 40 | n
CCCCCn1c(CN2CCN(C)CC2)nc2c1c(=O)n(C)c(=O)n2C | n | n | n | n

High-throughput results as filed in PubChem.
